Measured values as given in PubChem BioAssay AID1159580 (chemical genetic matrix, 2015).
The campaign covered roughly 5,500 compounds. About 2,000 (36%) were called active. About 18% were inconclusive and are not listed. Cut-off read from the data, not from the text of the source: active = normalized growth mostly below about 0.91 (no sharp cut-off); inconclusive = no clear call, values can overlap the other calls; inactive = mostly above about 0.92. The list shows a part of the results.

Experiment: chemical genetic growth profiling, strain panel (AID 1159580);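 note: tested at 20 µM; growth read once vehicle control cultures reached saturation at 30 °C; 1 = growth at the plate median or of vehicle wells; lower values mean less growth of the strain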
Conditions: S. cerevisiae deletion strains, growth OD

Measured: normalized growth

Cc1c(O)cc(O)c2c(=O)c(-c3ccc(O)cc3)coc12
inactive: locus YBR021W, strain FUR4, hits give low values 1.01 | locus YBR229C, strain ROT2, hits give low values 1 | locus YCL029C, strain bik1, hits give low values 1.02 | locus YDL035C, strain GPR1, hits give low values 1.01 | locus YDL074C, strain BRE1, hits give low values 1.01 | locus YDL101C, strain DUN1, hits give low values 1.01 | locus YDL185W, strain tfp1, hits give low values 1.01 | locus YDL192W, strain arf1, hits give low values 1.02 | locus YDR101C, strain arx1, hits give low values 1 | locus YDR150W, strain NUM1, hits give low values 0.997 | locus YDR162C, strain NBP2, hits give low values 1 | locus YDR318W, strain mcm21, hits give low values 1 | locus YDR388W, hits give low values 1.01 | locus YDR502C, strain sam2, hits give low values 1.01 | locus YEL061C, strain CIN8, hits give low values 0.993 | locus YER110C, hits give low values 1.02 | locus YER155C, strain BEM2, hits give low values 1.01 | locus YER167W, strain BCK2, hits give low values 1 | locus YGL078C, strain dbp3, hits give low values 1.01 | locus YGL086W, strain mad1, hits give low values 1.02 | locus YGL248W, strain PDE1, hits give low values 1 | locus YGR078C, strain PAC10, hits give low values 0.978 | locus YGR135W, strain pre9, hits give low values 1.03 | locus YGR229C, strain SMI1, hits give low values 0.987 | locus YGR252W, strain gcn5, hits give low values 0.983 | locus YHR030C, strain SLT2, hits give low values 1 | locus YHR079C, strain IRE1 (second series), hits give low values 1 | locus YHR094C, strain hxt1, hits give low values 1 | locus YHR129C, strain ARP1, hits give low values 1 | locus YHR200W, strain rpn10, hits give low values 1.01 | locus YIL066C, strain RNR3, hits give low values 0.995 | locus YIL073C, strain SPO22, hits give low values 1.07 | locus YIL125W, strain kgd1, hits give low values 0.996 | locus YIR030C, strain dcg1, hits give low values 1.01 | locus YJL095W, strain BCK1, hits give low values 0.998 | locus YJL134W, strain LCB3, hits give low values 1 | locus YJL168C, strain set2, hits give low values 1 | locus YJL187C, strain SWE1 (second series), hits give low values 0.991 | locus YJR043C, strain POL32, hits give low values 0.997 | locus YJR075W, strain HOC1, hits give low values 0.99 | locus YKL009W, strain mrt4, hits give low values 0.99 | locus YKL068W, hits give low values 1 | locus YKL085W, strain MDH1 (second series), hits give low values 0.994 | locus YKL085W, strain MDH1, hits give low values 0.994 | locus YKL190W, strain CNB1, hits give low values 0.986 | locus YKR001C, strain vps1, hits give low values 0.992 | locus YLR039C, strain RIC1, hits give low values 1.18 | locus YLR058C, strain SHM2, hits give low values 0.993 | locus YLR102C, strain apc9, hits give low values 1.01 | locus YLR262C, strain YPT6, hits give low values 1.21 | locus YLR268W, strain sec22, hits give low values 1.01 | locus YLR330W, strain CHS5, hits give low values 1.01 | locus YLR342W, strain FKS1 (second series), hits give low values 1.02 | locus YLR371W, strain rom2, hits give low values 1.01 | locus YLR418C, strain cdc73, hits give low values 0.95 | locus YML016C, strain PPZ1, hits give low values 1.01 | locus YML032C, strain rad52, hits give low values 0.995 | locus YML124C, strain tub3, hits give low values 1.02 | locus YMR078C, strain ctf18, hits give low values 1.01 | locus YMR223W, strain ubp8, hits give low values 1.01 | locus YMR263W, strain SAP30, hits give low values 0.989 | locus YMR307W, strain GAS1, hits give low values 0.993 | locus YNL067W, strain RPL9B, hits give low values 0.986 | locus YNL153C, strain GIM3, hits give low values 0.979 | locus YNL233W, strain BNI4, hits give low values 0.979 | locus YNL250W, strain rad50, hits give low values 1.01 | locus YNL271C, strain bni1, hits give low values 1.02 | locus YNL298W, strain CLA4, hits give low values 1.01 | locus YNL307C, strain MCK1, hits give low values 1.01 | locus YNR052C, strain pop2, hits give low values 1.01 | locus YOL012C, strain htz1 1.03 | locus YOL147C, strain pex11, hits give low values 0.998 | locus YOR061W, strain CKA2, hits give low values 1 | locus YOR069W, strain VPS5, hits give low values 1.01 | locus YOR136W, strain idh2, hits give low values 0.999 | locus YOR144C, strain elg1, hits give low values 1 | locus YOR184W, strain ser1, hits give low values 0.988 | locus YOR316C, strain cot1, hits give low values 1.02 | locus YPL055C, strain LGE1, hits give low values 0.944 | locus YPR119W, strain clb2, hits give low values 1 | locus YPR141C, strain kar3, hits give low values 1.02 | locus YPR163C, strain tif3, hits give low values 1 | locus YPR167C, strain met16, hits give low values 1.03 | strain wtn01, hits give low values 1.01
